Data on eleven molecules can be found in PubChem BioAssay AID1508633 (National Center for Advancing Translational Sciences (NCATS), 2021).

Inconclusive results are not listed. Calls of active or inactive are those of the source. Calls follow the shape of the dose curve; as a rule, active = well fitted inhibition curve with a large enough effect; inconclusive = small, poorly fitted or top-dose-only effect; inactive = no such curve, though single readings can be large or run the other way.

In the test the test system is zebrafish ABCB5 (Abcb5) multidrug transporter. Description: qHTS for characterization and localization of zebrafish homologs of the human ABCB1 multidrug transporter: ABCB5 transfected cells. The settings on record: CellTiter-Glo luminescence viability, 72 h; series mostly up to 46.1 µM; activity, negative = inhibition: at the top concentration. A digest of the protocol:
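Empty-vector, P-gp-overexpressing MDR-19 and zebrafish abcb4- or abcb5-transfected cells were exposed to ~90 P-gp substrates at varying concentrations for 72 h at 37C. Viability was read by CellTiter-Glo luminescence; cytotoxic meant inhibitory curve class, >50% maximal response and AC50 < 10 uM.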
`CCn1nnc2c(N3CCOCC3)nc(-c3ccc(NC(=O)Nc4ccc(C(=O)N5CCN(C)CC5)cc4)cc3)nc21`: the Potency is 1.87 µM (active).

`CN(C)C/C=C/C(=O)Nc1cccc(C(=O)Nc2ccc(Nc3nccc(-c4cccnc4)n3)cc2)c1`: the Potency is 14.8 µM (active).

Take `COCCn1c2c([n+](Cc3cnccn3)c1C)C(=O)c1ccccc1C2=O`: the Potency is 0.0935 µM (active).

Turning to `CN(C)CCN(C)C(=O)c1ccc(NC(=O)Nc2ccc(-c3nc(N4CCOCC4)c4ccn(CC(F)(F)F)c4n3)cc2)cc1`, the Potency was 2.35 µM (active).

Take `CC(=O)OC1C(=O)C2(C)C(O)CC3OCC3(OC(C)=O)C2C(OC(=O)c2ccccc2)C2(O)CC(OC(=O)C(O)C(NC(=O)c3ccccc3)c3ccccc3)C(C)=C1C2(C)C` (stereo unspecified): the “activity, negative = inhibition” value was -31.9% (inactive).

Turning to `C=C1CO[C@@]2(O[C@H]3CC4C5CC=C6C[C@@H](O)C[C@@H](O[C@@H]7OC[C@H](O)[C@H](O[C@@H]8OC[C@@H](O)[C@H](O)[C@H]8O)[C@H]7O[C@@H]7O[C@@H](C)[C@H](OC(C)=O)[C@@H](OC(C)=O)[C@H]7OC(C)=O)[C@]6(C)C5CC[C@]4(C)[C@@H]3[C@@H]2C)[C@@H](O)[C@H]1OC1OC(C)C(O)C(O)C1O` (stereo partly specified), the activity, negative = inhibition is 3.83% [at 8.96 µM] (inactive).

Consider `N=C(N)c1ccc(OCCCCCOc2ccc(C(=N)N)cc2)cc1`, for which the Potency was 13.2 µM (active).

Regarding `NC(=O)Nc1cc(-c2ccc(CN3CCOCC3)c(F)c2)sc1C(=O)N[C@H]1CCCNC1`, the Potency was 1.48 µM (active).

As for `CC(C)C[C@H](NC(=O)[C@H](CCc1ccccc1)NC(=O)CN1CCOCC1)C(=O)N[C@@H](Cc1ccccc1)C(=O)N[C@@H](CC(C)C)C(=O)[C@@]1(C)CO1`, the Potency was 0.166 µM (active).

Regarding `COc1cc2ncn(-c3cc(OCc4ccccc4C(F)(F)F)c(C(N)=O)s3)c2cc1OC`, the Potency is 6.79 µM (active).

Consider `CC(=O)O[C@@H]1C[C@H](O)[C@@]23CO[C@@H](O)C1(C)[C@@H]2C[C@@H](O)[C@]1(C)[C@@H]3C(=O)[C@H](OC(C)=O)[C@@]2(C)[C@H](c3ccoc3)C[C@H]3O[C@]321`, for which the Potency was 1.05 µM (active).
